HepG2 viability = counter-screen for TGF-b inhibitors: cytotoxicity in HepG2 cells; hit rate 0.76% among 410,000; Potency, µM (highest dose often 46.1 µM), without a hit: at the highest dose activity change, negative = cytotoxicity, actives largely listed as cytotoxic; AID 588856; HepG2 CAGA-GFP viability, ATP luminescence, 18 h
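HepG2 CAGA-GFP cells (1000/well, DMEM with 1% FBS) received compound, then TGF-beta at 500 pg/mL final, and were incubated 18 hours at 37 degrees C. Viability was read by CellTiter-Glo luminescence. Media-only wells were set as complete cell-killing and DMSO as no toxicity.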
HT1080-NT tox = kills 2HG-producing HT-1080-NT fibrosarcoma cells; Potency, µM (series often up to 46.1 µM), for the others: at the top dose activity, negative = less viability, most hits filed as cytotoxic; HT-1080-NT fibrosarcoma viability, CellTiter-Glo ATP luminescence, 48 h; hit rate 1.6% among 360,000;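 note: NT is the 2HG producing partner of a matched IDH1 knockdown line; 0% = DMSO-treated cells and -100% = media-only wells without cells; nearly all actives have a fitted effect of over 55% in size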
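HT-1080-NT; 750 cells/well; 5% FBS RPMI; 48 h compound, 37 degrees C; CellTiter-Glo luminescence; curve fitting and curve-class assignment.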
TGFb SMAD3 inh = inhibitors of TGF-b signaling. Potency, µM (top dose mostly 46.1 µM), for inactives: at the top dose activity, negative = inhibition, usual class: inhibitors. hit rate 1.2% among 410,000. HepG2 CAGA-GFP TGF-b/SMAD3 reporter, GFP fluorescence, 18 h; TGF-beta stimulated, 500 pg/mL final; note: % is set by controls: 0 for no effect and ±100 for the full control effect; nearly all actives have a fitted effect of over 65% in size
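TGF-beta reporter screen: HEPG2 CAGA-GFP, 1% FBS, 500 pg/mL TGF-beta final, 18 h; per-cell GFP summed per well; curves fitted and categorized by class.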
ATXN2 expr inh = ATXN2 expression inhibition; Potency, µM (top dose mostly 57 µM), without a hit: at the top dose activity change, negative = inhibition, most hits filed as inhibitors; HEK-293 ATXN2-luciferase reporter, luminescence, 24 h; AID 1745845; hit rate 0.72% among 360,000; note: % is set by controls: 0 for no effect and ±100 for the full control effect; nearly all actives have a fitted effect of over 55% in size
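qHTS (up to 57 uM final) was run with 24 h compound exposure of reporter cells at 37 °C. Each well was multiplexed: SteadyGlo luminescence measured ATXN2-luciferase expression after a fluorogenic Gly-Phe-AFC viability readout (25 uM final).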
ATXN viability = viability counter-screen for ATXN expression inhibitors. Potency, µM (series often up to 56.7 µM), hits mostly cytotoxic. S2 cells (HEK-293 line with an ATXN2-luciferase reporter) viability, CellTiter-Fluor protease fluorescence, 24 h. hit rate 0.49% among 400,000; note: nearly all actives have a fitted effect of over 40% in size
HT1080 IDH1KD tx = kills HT-1080 cells with IDH1 knockdown; Potency, µM (highest dose often 46.1 µM), for inactives: at the top dose activity, negative = toxicity, most hits filed as cytotoxic; hit rate 2% among 360,000; HT-1080 IDH1 knockdown viability, ATP luminescence, 48 h;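 note: 0% = DMSO wells and -100% = cell-free medium wells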
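Luminescent ATP read-out (CellTiter-Glo, 10 min at room temperature) after 48 h compound exposure at 37 °C gave viability of IDH1-knockdown HT-1080 cells. Activity was normalised to DMSO and cell-free wells, then fitted as concentration-response curves.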
* = called active by the depositor; i = inactive; ? = inconclusive; / = no result shown; ! = repeats disagree. Only some compounds are listed: those with a hit (about 3.9% of all), similar ones and a draw of the others. Calls come from the whole dose curve; as a rule, active = well fitted curve in the direction sought with a large enough effect; inconclusive = small, poorly fitted or top-dose-only effect, or another doubt; inactive = no such curve, though single readings can be large; an effect the other way counts as inactive or inconclusive. Potency is the fitted concentration of half-maximal effect.

SMILES	HepG2 viability	HT1080-NT tox	TGFb SMAD3 inh	ATXN2 expr inh	ATXN viability	HT1080 IDH1KD tx
CCCOP(=O)(c1ccc(N(C)C)cc1)C(O)c1ccc(Cl)cc1Cl (configuration not stated)	-14%	-1%	-23%	-24%	i	?
CCCc1cc(N2CCN(c3ccc(OC)cc3)CC2)n2cnnc2n1	-21%	/	?	-28%	i	/
COc1cc(C(=O)NCCSc2c(-c3ccccc3)[nH]c3ccccc23)cc(OC)c1OC	-14%	/	?	?	?	/
Cc1ccccc1C1CC(=O)Nc2ccc3ccccc3c21 (configuration not stated)	-25%	/	13µM*	-21%	?	/
Cc1ccc(-n2nc3c(=O)n(CC(=O)NCC(C)c4ccccc4)nc(C)c3c2C)cc1 (configuration not stated)	-13%	/	-26%	-27%	?	/
CC(C)Nc1nc(NC(C)C)nc(N(C#N)CCOc2ccc(Cl)cc2Cl)n1	-35%	?	?	?	i	?
CCC(c1nnnn1Cc1ccccc1)N1CCC(n2c(=O)[nH]c3ccccc32)CC1 (configuration not stated)	-15%	26µM*	?	?	i	?
COc1ccc(-c2nnc(Nc3nc4c(OC)cccc4s3)o2)c(OC)c1	-13%	4µM*	-19%	?	?	3.2µM*
NC(Cc1ccc(F)cc1)c1csc(Nc2ccccn2)n1 (configuration not stated)	25µM*	?	?	?	i	23µM*
Cc1ccc(/C=C2\C(=O)NC(=S)N(c3ccccc3F)C2=O)s1	-109%	?	?	32µM*	?	?
CSc1cccc(CNC(=O)C2CCC(=O)N(Cc3cccc(C(F)(F)F)c3)C2)c1 (configuration not stated)	-10%	-8%	?	3%	i	-9%
Cn1c(O)c(C(=Nc2ccccc2)SCc2ccccc2Cl)c(=O)n(C)c1=O	-20%	?	-19%	-22%	?	13µM*
CCOC(=O)c1c(C)n(Cc2ccccc2)c2ccc(OCC(O)Cn3nc(C)nc3C)cc12 (configuration not stated)	-25%	-1%	0%	?	i	-4%
CCOC(=O)c1c(C)c(C(=O)Nc2cc(OC)ccc2OC)c(C)n1CC	-26%	7.1µM*	-2%	-13%	i	7.1µM*
CCC(=O)Nc1ccc(C(=O)OCc2ccccc2Cl)cc1	-7%	3%	8%	70%	?	3%
COc1cccc(N2CCN(C(=O)Cn3c(=O)oc4ccccc43)CC2)c1	-24%	19%	-2%	-9%	i	15%
O=Cc1cn(Cc2c(F)cccc2Cl)c2ccccc12	-6%	0%	3.5µM*	/	?	-12%
Clc1ccc(C[n+]2c(-c3ccccc3)cc(-c3ccccc3)cc2-c2ccccc2)cc1	-82%	16µM*	?	?	10µM*	10µM*
CCCC1CCCCN1 (configuration not stated)	/	/	/	11%	i	/
COc1cc(C(=O)N/N=C/c2ccc(OC(=O)N3CCOCC3)cc2)cc(OC)c1OC	17%	?	-4%	/	i	23µM*
CCOC(=O)Cn1c(=O)oc2cc(S(=O)(=O)Nc3cc(OC)cc(OC)c3)ccc21	-32%	/	?	/	/	/
COc1cccc(C(c2nnnn2-c2c(C)cccc2C)N2CCC(n3c(=O)[nH]c4ccccc43)CC2)c1OC (configuration not stated)	-3%	?	?	?	?	?
CCCCCn1c(=O)c(C(=O)Nc2ncccc2C)c(O)c2ccccc21	-7%	18µM*	16%	-6%	i	21µM*
O=C(c1c[nH]cc1-c1ccccc1)c1cccc2ccccc12	-30%	23µM*	27%	0%	i	15µM*
CCN(CC)C(=O)c1ccc(NC(=O)COc2ccc(-c3nn(C)c(=O)c4ccccc34)cc2)cc1	-13%	-17%	10µM*	?	i	-14%
SMILES	HepG2 viability	HT1080-NT tox	TGFb SMAD3 inh	ATXN2 expr inh	ATXN viability	HT1080 IDH1KD tx
COc1cccc(NC(=O)Cn2cc(C(=O)c3ccccc3)c3ccccc32)c1	-18%	/	10µM*	/	/	/
O=C(NC(c1cccnc1)C(F)(F)F)c1cnn(-c2nccc(-c3cccs3)n2)c1C1CC1 (configuration not stated)	/	/	/	/	i	/
COc1ccccc1CNc1nc(NCc2ccccc2SC)c2sccc2n1	-55%	?	?	?	?	18µM*
CN1C(=O)C(=Cc2ccccc2OCc2ccccc2Cl)C(=O)N(C)C1=O	7%	16µM*	-7%	?	i	16µM*
CC1=CC2/C=C(\C)CCC(O)C(O)/C=C/C(=O)C23C(=O)NC(CC(C)C)C3C1C (configuration not stated)	-117%	12µM*	3.2µM*	?	/	7.3µM*
CN(C)C1(CNC(=O)Nc2ccc(Cl)c(Cl)c2)CCCCC1	16µM*	21µM*	?	?	?	?
c1ccc(C2(N3CCCCC3)CCCCC2)cc1	1%	8%	12%	-7%	i	-4%
CN1CCC(OC(=O)C2c3ccccc3Oc3ccccc32)CC1	-4%	-21%	-2%	-7%	i	-3%
O=C1/C(=C/c2ccc(N(CCCl)CCCl)cc2)Cc2ccccc21	-23%	/	14%	/	/	/
CCc1ccc(CNC(=O)c2ccc3c(c2)N=C(C)c2cc(C)ccc2S3)cc1	-18%	/	?	-18%	?	/
S=C=Nc1cccc(C2(N3CCCCC3)CCCCC2)c1	-48%	23µM*	14%	-39%	?	18µM*
Cc1ccc(S(=O)(=O)N2CCC(=O)N(CCOC(=O)Nc3cccc(Cl)c3)CC2)cc1	-14%	-1%	?	10%	i	-2%
Cc1cccc(N(C)S(=O)(=O)c2cc(-c3cnc(C4CC4)o3)ccc2C)c1	-32%	/	?	3%	i	/
Oc1ccc(-[n+]2c(-c3ccccc3)cc(-c3ccccc3)cc2-c2ccccc2)cc1	-35%	12µM*	?	13µM*	?	21µM*
CCOc1ccc(N(C(C)C(=O)Nc2cc(Cl)ccc2OC)S(C)(=O)=O)cc1 (configuration not stated)	-14%	/	?	-18%	?	/
C[C@@H]1[C@H](O)[C@@H](C)C=CC=CCCC=CC=CC=CC=C[C@H](O[C@H]2O[C@@H](C)[C@H](O)[C@@H](N)[C@@H]2O)CC2O[C@](O)(C[C@@H](O)[C@H](O)CC[C@@H](O)C[C@@H](O)C[C@@H](O)CC(=O)O[C@H]1C)C[C@H](O)[C@H]2C(=O)O	/	/	/	10%	i	/
CC(=O)OC1CC(OC2C(O)CC(OC3C(O)CC(OC4CCC5(C)C(CCC6C5CCC5(C)C(C7=CC(=O)OC7)CCC65O)C4)OC3C)OC2C)OC(C)C1OC1OC(CO)C(O)C(O)C1O (configuration not stated)	-41%	0.082µM*	?	0.0075µM*	?	0.052µM*
CCOC(=O)c1c(-n2c(C)cc(C=C3C(=O)NC(=S)NC3=O)c2C)sc2c1CCCC2	-47%	?	?	20µM*	22µM*	?
CC(Oc1ccccc1)C(=O)Nc1ccc(C(=O)OCc2cc(=O)n3nc(C4CC4)sc3n2)cc1 (configuration not stated)	-25%	/	-4%	-40%	?	/
